Pf growth 48h: P. falciparum growth inhibition at 48 hours (one generation); Potency, µM (titrated, usually from 28.7 µM), without a hit: at the top dose activity change, negative = inhibition, hits mostly inhibitors; P. falciparum luciferase growth in erythrocytes, 48 h; 310,000 compounds, 5.9% hits; note: potency is the fitted concentration of half-maximal effect; % is set by controls: 0 for no effect and ±100 for the full control effect
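Luciferase-expressing P. falciparum in infected erythrocytes (2% hematocrit, 0.1% parasitemia final) in RPMI 1640/0.5% Albumax were exposed to compound for 48 hours at 37 C, 5% CO2; growth read as luminescence.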
Shiga inhibitor: blocks Shiga toxin action in Vero cells; Vero cells, Shiga toxin protein synthesis inhibition reporter; inhibition, % at 38.7 µM; 290,000 compounds, 9.2% hits; AID 2315; in the data active = inhibition mostly above about 28%, no sharp cut-off; inactive = mostly below about 43%; note: 0% is about no effect
Sm TGR block: S. mansoni TGR enzyme inhibition. 360,000 compounds, 3% hits. purified TGR, DTNB reduction, TNB absorbance 405 nm. Potency, µM (titrated, usually from 114 µM), for inactives: at the highest dose activity change, negative = inhibition, hits mostly inhibitors. AID 485364. Q962Y6; note: potency is the fitted concentration of half-maximal effect; % is set by controls: 0 for no effect and ±100 for the full control effect; nearly all actives have a fitted effect of over 60% in size
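Kinetic colorimetric format: TGR-catalysed, NADPH-driven DTNB reduction monitored via TNB absorbance. Enzyme dispensed at 20 nM; compound exposure 15 min at room temperature before reaction start.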
NS1 function inh: inhibitors of influenza NS1 protein function | 270,000 compounds, 0.4% hits | Potency, µM (series often up to 46.1 µM), inactives show at the highest dose activity, positive = more growth; calls by dose curve; note: potency is the fitted concentration of half-maximal effect; actives are rising curves; nearly all actives have a fitted effect of over 50% in size
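Read-out: OD600 growth recovery of NS1-expressing budding yeast. Cells grown overnight at 30C in -URA glucose medium, washed, resuspended and diluted 1:100 in 2% galactose assay medium, pH 6.0. Same strain lacking NS1 served as positive control.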
Pf growth 96h: P. falciparum growth inhibition at 96 hour, primary screen for plastid delayed-death inhibitors; P. falciparum luciferase reporter growth, 96 h; Potency, µM (doses to about 28.7 µM), without a hit: at the highest dose activity change, negative = inhibition, most hits filed as inhibitors; 320,000 compounds, 6.9% hits; AID 504834; note: potency is the fitted concentration of half-maximal effect; % is set by controls: 0 for no effect and ±100 for the full control effect
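Infected RBCs, 2% Hct / 0.05% parasitemia final; luciferase-reporter P. falciparum; cpd 96 h, 37 C, 5% CO2; luciferase detection reagent; luminescence.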
CHX counter: affects cycloheximide protein synthesis inhibition readout, counter-screen; cell reporter, cycloheximide protein synthesis inhibition counterscreen; max response, %; 300,000 compounds, 12% hits; AID 2314; in the data active = max response mostly above about 13%, no sharp cut-off; inactive = mostly below about 14%; note: read at 38.3 µM for the half of the compounds with a filed dose; 0% is about no effect
Numbers without * were called inactive; i = inactive; ? = inconclusive; · = no result shown. Shown are actives, neighbours in structure and some others; about 21% of the full set was active somewhere. Unless noted, calls come from the whole dose curve; as a rule, active = well fitted curve in the direction sought with a large enough effect; inconclusive = small, poorly fitted or top-dose-only effect, or another doubt; inactive = no such curve, though single readings can be large; an effect the other way counts as inactive or inconclusive.

SMILES	Pf growth 48h	Shiga inhibitor	Sm TGR block	NS1 function inh	Pf growth 96h	CHX counter
Cc1ccc(C(=O)Nc2ccc(C(=O)N3CCCCC3C)cc2)cc1 (stereo not given)	?	12	0%	-9%	-19%	6
CCCC(=O)Nc1ccc2nc(SCC(=O)Nc3ccc(N4CCOCC4)c(Cl)c3)sc2c1	?	150*	8%	4%	?	52*
CCNc1nc(NC(C)(C)C)nc(N2CCCC2)n1	1.5µM*	-4	-4%	-16%	-26%	-3
O=C(Cn1c(=O)n(-c2ccc(Cl)cc2)c(=O)c2oc3ccccc3c21)Nc1ccccc1	·	·	6%	·	·	·
CCCCn1c(NC(=O)c2ccco2)c(S(=O)(=O)c2ccc(C)cc2)c2nc3ccccc3nc21	?	1	?	16%	?	-2
C/C(CCc1ccco1)=N/NC(=O)CCC(=O)Nc1cccc(Cl)c1	-8%	-13	0%	16%	24%	9
O=c1[nH]c2cc(NCCO)c([N+](=O)[O-])cc2[nH]1	11%	-16	-9%	·	-17%	-1
COc1ccc(NC(=O)/C(Cl)=C(/Cl)S(=O)Cc2ccccc2)cn1 (stereo not given)	15µM*	24	0.32µM*	-175%	·	48*
CC(C)(C)NC(=O)CN(C(=O)Cn1nnc(-c2ccc(Cl)cc2)n1)C1CCN(Cc2ccccc2)CC1	-23%	21	1%	-1%	-15%	-3
Cc1ccc2[nH]c(CSc3nnc(NC(=O)COc4ccccc4Cl)s3)cc(=O)c2c1	·	·	0%	·	·	·
Cc1cc(C)c2nc(NC(=O)c3cc(C)on3)sc2c1	·	21	1%	-14%	43%	22*
O=C(COC(=O)c1ccc2c(c1)OCO2)Nc1ccccc1Cl	17%	·	-6%	·	?	·
O=S(=O)(c1ccc(F)cc1)N1CCN(c2nc(-c3ccccc3)nc3cc(Cl)ccc23)CC1	·	-3	·	·	·	-1
Cc1ccc(OCCOCCn2c(-c3ccc(Cl)cc3)nc3ccccc3c2=O)cc1	·	·	16%	·	·	·
COc1cc(OC)cc(-c2cc3nc4c(c(N5CCN(c6ncccn6)CC5)n3n2)CCCC4)c1	1.3µM*	17	-1%	-48%	5%	-2
CCC(C)N(C(=O)CSc1nc(C)nc2ccccc12)C1CCS(=O)(=O)C1 (stereo not given)	?	·	-1%	·	15µM*	·
COc1ccc(/C=C/C(=O)c2ccoc2)cc1	18%	89*	-41%	-48%	42%	42*
Cc1ccc(Nc2c(-c3ccccc3O)nc3cnccn23)cc1	5.9µM*	-9	15%	·	0%	5
CCn1cc(C(=O)N2CCc3ccccc32)c(=O)c2cc(S(=O)(=O)N(C)C3CCCCC3)ccc21	12µM*	-10	4%	?	?	-5
COc1cccc(C2CN(c3ccc(F)cc3F)N=C2c2cccs2)c1OC (stereo not given)	5.9µM*	3	-4%	1%	12µM*	1
COC(CNC(=O)c1ccc2nc3ccccc3c(=O)n2c1)OC	18%	4	5%	-4%	31%	10
Cc1[nH]n(-c2ccccc2)c(=S)c1C=Nc1ccc([N+](=O)[O-])cc1	4%	-10	-25%	2%	-1%	-2
CCOC(=O)c1sc(NC(=O)CCSC)nc1C	?	31	0%	-8%	16%	12
Brc1ccccc1OCCCCn1cnc2ccccc21	-16%	42*	9%	-8%	?	26*
CCCCc1ccc(-c2nc(N)n[nH]2)cc1	112%	78*	?	-141%	5%	44*
SMILES	Pf growth 48h	Shiga inhibitor	Sm TGR block	NS1 function inh	Pf growth 96h	CHX counter
COc1ccc(C(=O)NC(=S)Nc2cccc(S(=O)(=O)N3CCOCC3)c2)cc1	0%	1	?	13%	-2%	-3
Cc1ccc(-n2cc(-c3ccccc3)[nH]c2=O)cc1F	181%	115*	?	11%	?	46*
N=c1c(S(=O)(=O)c2ccc(Cl)cc2)cc2c(=O)n3ccccc3nc2n1CCN1CCOCC1	?	-1	45µM*	-4%	-25%	-1
Cc1cc(=O)n2nc(-c3ccccc3)sc2n1	101%	61*	0%	-10%	·	38*
O=C1C2C3CCC(C3)C2C(=O)N1Cc1ccco1 (stereo not given)	13%	7	-2%	15%	89%	-1
Cc1ccc(NC(=O)c2nc(S(C)(=O)=O)ncc2N(Cc2ccco2)Cc2ccco2)cc1C	·	·	-1%	·	·	·
O=C(O)c1ccc(C[n+]2c(-c3ccccc3)csc2Nc2ccccc2)cc1	14%	-6	-19%	6%	19%	-1
Cc1ncoc1C(=O)Nc1ncc([N+](=O)[O-])s1	i	10	-10%	·	i	8
COc1ccc(-c2cc(C(F)(F)F)nc(S(=O)(=O)CCCC(=O)Nc3cccnc3Cl)n2)cc1OC	12µM*	13	?	·	-9%	19*
Cc1ccc(C(=O)N/C(=C\c2sccc2C)C(=O)NCc2ccco2)cc1	8%	-4	0%	0%	3.3µM*	-3
CCCCOC(=O)c1ccc(N)cc1	60%	63*	-9%	-10%	39%	15*
Cc1nc2ccccc2c(C)c1CC(=O)N(CC(C)C)c1c(N)n(Cc2ccccc2)c(=O)[nH]c1=O	?	·	-3%	·	12µM*	·
CC(=O)N1CCCc2cc(S(=O)(=O)N(C)CC(=O)Nc3ccc(C(C)C)cc3)ccc21	·	·	6%	·	·	·
O=C(CSCc1ccccc1Cl)N1CCN(c2ccccn2)CC1	·	119*	-21%	-19%	0%	59*
Cc1ccc(SC[C@H](c2ccccc2)N2CCN(C)CCC2=O)cc1	36%	97*	40µM*	-5%	44%	44*
Cc1ccc2c(CC(=O)Nc3cccc(C(F)(F)F)c3)coc2c1	·	·	-1%	·	·	·
CN(C1CCCCC1)S(=O)(=O)c1ccc2c(c1)c(=O)c(C(=O)NCCN1CCCC1)cn2C	·	5	-6%	-3%	?	-6
Cc1ccc(-n2[nH]c(C)c(C=NC34CN5CN(CN(C5)C3)C4)c2=O)cc1C	34%	8	3%	-24%	3%	19
O=C(c1ccc(-c2ccccc2Cl)o1)N1CCC1	77%	·	-13%	·	23%	·
COc1ccccc1NC(=O)CSc1nn2c(=O)c(C)nnc2s1	14%	-8	1%	0%	?	7
c1ccc(CSCc2cn3ccsc3n2)cc1	64%	12*	-6%	-45%	·	39*
Cc1ccc2nc(/C(C#N)=C\c3ccc(Oc4ccc(C(F)(F)F)cc4[N+](=O)[O-])cc3)[nH]c2c1	-9%	79*	0%	16%	-3%	31*
Cc1cc(Cl)ccc1OCCCC(=O)N1CCN(C(=O)c2ccco2)CC1	-4%	19	50µM*	-10%	?	0
COc1ccccc1/C=C/C=N/NC(=O)Cc1cccs1	10%	73*	-9%	19%	5%	42*
Cc1nn(-c2ccccc2)c(Cl)c1C(=O)NNC(=O)c1ccccc1O	?	·	-9%	·	-6%	·
CCOC(=O)Cc1csc(N/N=C/c2ccc(Cl)cc2)n1	101%	53*	-18%	3%	103%	31*

Screening results: PubChem, National Center for Advancing Translational Sciences (NCATS)
